Source: the supplement of paper PMC10720658
± gives the standard deviation of the averaged measurements.

System: AEK1 (Tb927.3.2440)
Assay: percent reduction in TR-FRET probe signal relative to DMSO control; higher = stronger displacement of ATP-site probe (binding)
Details: 1 µM; incubation time 1 h

SMILES: Nc1ncnc2c1c(-c1cnc3[nH]ccc3c1)nn2C1CCCC1
- percent reduction in TR-FRET probe signal: 21.6 ± 20%

SMILES: N#CC[C@H](C1CCCC1)n1cc(-c2ncnc3[nH]ccc23)cn1
- percent reduction in TR-FRET probe signal: 22.6 ± 7.6%

SMILES: NC(=O)c1ccc(N(C(N)=O)c2c(F)cccc2F)nc1-c1ccc(F)cc1F
- percent reduction in TR-FRET probe signal: -4.77 ± 9.4%

SMILES: COc1ccccc1-c1cc(Nc2cccc(CS(N)(=O)=O)c2)ncn1
- percent reduction in TR-FRET probe signal: -8.94 ± 6.4%

SMILES: COc1cc(CCc2cc(NC(=O)c3ccc(N4C[C@@H](C)N[C@@H](C)C4)cc3)n[nH]2)cc(OC)c1
- percent reduction in TR-FRET probe signal: 2.07 ± 10%

SMILES: C=CC(=O)N1CCCC(n2nc(-c3ccc(Oc4ccccc4)cc3)c3c(N)ncnc32)C1 (stereo not given)
- percent reduction in TR-FRET probe signal: 4.46 ± 4.9%

SMILES: C[C@@H]1COCCN1c1cc(C2(S(C)(=N)=O)CC2)nc(-c2ccnc3[nH]ccc23)n1 (stereo not given in full)
- percent reduction in TR-FRET probe signal: 8.44 ± 6%

SMILES: O=C(NOCC(O)CO)c1cc(Br)c(F)c(F)c1Nc1ccc(I)cc1F (stereo not given)
- percent reduction in TR-FRET probe signal: -4.38 ± 12%

SMILES: CN(C)S(=O)(=O)c1ccc2c(c1)/C(=C/c1cc3c([nH]1)CCCC3)C(=O)N2
- percent reduction in TR-FRET probe signal: 43.6 ± 21%

SMILES: O=c1ccc2ccc(O)c(O)c2o1 [Daphnetin]
- percent reduction in TR-FRET probe signal: -1.13 ± 8.9%

SMILES: O=C(NCCO)c1cccc(-c2cc(Nc3ccc(OC(F)(F)F)cc3)ncn2)c1
- percent reduction in TR-FRET probe signal: 13.3 ± 16%

SMILES: Cc1nc(NC(=O)N2CCC[C@H]2C(N)=O)sc1-c1ccnc(C(C)(C)C(F)(F)F)c1
- percent reduction in TR-FRET probe signal: 0.68 ± 7.1%

SMILES: Cc1c(F)cc(C(=O)NC2CC2)cc1-c1ccc(C(=O)NCC(C)(C)C)cn1
- percent reduction in TR-FRET probe signal: -10 ± 9.6%

SMILES: COc1ncc(-c2ccc3nccc(-c4ccnnc4)c3c2)cc1NS(=O)(=O)c1ccc(F)cc1F
- percent reduction in TR-FRET probe signal: 3.02 ± 16%

SMILES: O=C(Nc1nc2cccc(-c3ccc(CN4CCS(=O)(=O)CC4)cc3)n2n1)C1CC1 [Filgotinib (GLPG0634)]
- percent reduction in TR-FRET probe signal: 9.11 ± 14%

SMILES: Cn1cc(C2=C(c3ccc(Cl)cc3Cl)C(=O)NC2=O)c2ccccc21
- percent reduction in TR-FRET probe signal: -6.53 ± 5.3%

SMILES: CCN1/C(=C/C(C)=O)Sc2ccc(OC)cc21
- percent reduction in TR-FRET probe signal: 2.44 ± 5.9%

SMILES: CNC(=O)c1nn(C)c2c1C(C)(C)Cc1cnc(Nc3ccc(N4CCN(C)CC4)cc3)nc1-2
- percent reduction in TR-FRET probe signal: -3.55 ± 7.5%

SMILES: O=C(O)c1ccc(Nc2ncc3c(n2)-c2ccc(Cl)cc2C(c2c(F)cccc2F)=NC3)cc1
- percent reduction in TR-FRET probe signal: -4.14 ± 5.4%

SMILES: Cn1cnc(N)c2ncnc1-2 [3-Methyladenine (3-MA)]
- percent reduction in TR-FRET probe signal: -2.13 ± 5.3%

SMILES: N[C@@H]1CCCN(c2c(/C=C3\SC(=O)NC3=O)cccc2-c2ccccc2)C1
- percent reduction in TR-FRET probe signal: -4.54 ± 7.8%

SMILES: C=CC(=O)Nc1cccc(Sc2nc(Nc3ccc(N4CCN(C)CC4)cc3)ncc2Cl)c1
- percent reduction in TR-FRET probe signal: 3.76 ± 18%

SMILES: CCNc1nc(Nc2cc(F)c(C(=O)N3CCOCC3)cc2OC)ncc1C(F)(F)F
- percent reduction in TR-FRET probe signal: 11.9 ± 11%

SMILES: CCN1CCN(Cc2ccc(Nc3ncc(F)c(-c4cc(F)c5nc(C)n(C(C)C)c5c4)n3)nc2)CC1
- percent reduction in TR-FRET probe signal: -4.88 ± 6.8%

SMILES: CCc1ccc(/C=C2/SC(=S)NC2=O)cc1
- percent reduction in TR-FRET probe signal: -1.24 ± 9.7%

SMILES: CC(C)(O)CC(=O)NCCn1ccc2ncnc(Nc3ccc(Oc4cccc(C(F)(F)F)c4)c(Cl)c3)c21
- percent reduction in TR-FRET probe signal: -2.36 ± 7.6%

SMILES: O=C(O)c1ccc(-c2c[nH]c3ncc(-c4ccccc4)cc23)cc1C1CCCC1
- percent reduction in TR-FRET probe signal: -2.47 ± 9.6%

SMILES: CS(=O)c1ccc(-c2nc(-c3ccc(F)cc3)c(-c3ccncc3)[nH]2)cc1 (stereo not given)
- percent reduction in TR-FRET probe signal: -6.83 ± 8.7%

SMILES: CC(C)(O)CNc1ncc(-c2ccnc(Nc3ccnc(Cl)c3)n2)c(CC2CC2)n1
- percent reduction in TR-FRET probe signal: 4.25 ± 12%

SMILES: CC(C)(C)Cn1c(N)nc2ccc(-c3[nH]c(C(C)(C)C)nc3-c3ccc(F)cc3)nc21.CS(=O)(=O)O.CS(=O)(=O)O
- percent reduction in TR-FRET probe signal: -14.9 ± 5.8%

SMILES: Cc1ccc(C(=O)Nc2cccc(C(F)(F)F)c2)cc1Nc1nc(-c2cccnc2)nc2c1cnn2C
- percent reduction in TR-FRET probe signal: 1 ± 8.4%

SMILES: O=C1NC(=O)/C(=C/c2ccc3c(c2)OC(F)(F)O3)S1
- percent reduction in TR-FRET probe signal: -3.7 ± 5.9%

SMILES: Cc1nc(Nc2n[nH]c3c2CN(C(=O)N[C@H](CN(C)C)c2ccccc2)C3(C)C)c2sccc2n1
- percent reduction in TR-FRET probe signal: 61.8 ± 9.6%

SMILES: Cc1n[nH]c2ccc(-c3cncc(OC[C@@H](N)Cc4ccccc4)c3)cc12
- percent reduction in TR-FRET probe signal: 14.1 ± 24%

SMILES: COc1cc2ncnc(Oc3cccc(NC(=O)Nc4cc(C(C)(C)C(F)(F)F)on4)c3)c2cc1OC
- percent reduction in TR-FRET probe signal: 1.1 ± 13%

SMILES: CC(C)(C)c1cc(/C=C(\C#N)C(N)=S)cc(C(C)(C)C)c1O [Tyrphostin AG 879]
- percent reduction in TR-FRET probe signal: 4.66 ± 0.43%

SMILES: COc1ccc(F)c(F)c1C(=O)c1cnc(NC2CCN(S(C)(=O)=O)CC2)nc1N
- percent reduction in TR-FRET probe signal: 4.07 ± 8.4%

SMILES: Cc1cc([C@@H](C)Nc2ccccc2C(=O)O)c2nc(N3CCOCC3)cc(=O)n2c1
- percent reduction in TR-FRET probe signal: -5.32 ± 14%

SMILES: Cc1cc(O)c2c(c1)C(=O)c1cccc(O)c1C2=O [Chrysophanic Acid]
- percent reduction in TR-FRET probe signal: 6.22 ± 14%

SMILES: C[C@H](Nc1ncnc2nc[nH]c12)c1cc2cccc(Cl)c2c(=O)n1-c1ccccc1
- percent reduction in TR-FRET probe signal: -9.85 ± 5.9%

SMILES: Cc1c(CN2CCN(C(=O)[C@H](C)O)CC2)sc2c(N3CCOCC3)nc(-c3cnc(N)nc3)nc12
- percent reduction in TR-FRET probe signal: 0.467 ± 7.8%

SMILES: CO[C@H]1C[C@@H]2CC[C@@H](C)[C@@](O)(O2)C(=O)C(=O)N2CCCC[C@H]2C(=O)O[C@H]([C@@H](C)C[C@@H]2CC[C@@H](OCCO)[C@H](OC)C2)CC(=O)[C@H](C)/C=C(\C)[C@@H](O)[C@@H](OC)C(=O)[C@H](C)C[C@H](C)/C=C/C=C/C=C/1C [Everolimus (RAD001)]
- percent reduction in TR-FRET probe signal: -14.9 ± 8.4%

SMILES: NC1(Cc2ccc(Cl)cc2)CCN(c2ncnc3[nH]ccc23)CC1
- percent reduction in TR-FRET probe signal: 2.05 ± 3.4%

SMILES: Nc1nccc(Oc2ccc(NC(=O)c3c[nH]cc(-c4ccc(F)cc4)c3=O)cc2F)c1Cl
- percent reduction in TR-FRET probe signal: 24.6 ± 15%

SMILES: Cn1cnc2c(F)c(Nc3ccc(Br)cc3Cl)c(C(=O)NOCCO)cc21 [Selumetinib (AZD6244)]
- percent reduction in TR-FRET probe signal: 11.4 ± 34%

SMILES: C=CC(=O)Nc1cccc(Nc2nc(Nc3ccc(OCCOC)cc3)ncc2F)c1
- percent reduction in TR-FRET probe signal: -0.667 ± 7.7%

SMILES: CN1CCN(CCOc2cc(OC3CCOCC3)c3c(Nc4c(Cl)ccc5c4OCO5)ncnc3c2)CC1 [Saracatinib (AZD0530)]
- percent reduction in TR-FRET probe signal: 11.4 ± 13%

SMILES: N#Cc1c(O)c2c(-c3ccc(-c4ccccc4O)cc3)csc2[nH]c1=O
- percent reduction in TR-FRET probe signal: -7.05 ± 2.1%

SMILES: CN(c1ncccc1CNc1nc(Nc2ccc3c(c2)CC(=O)N3)ncc1C(F)(F)F)S(C)(=O)=O.O=S(=O)(O)c1ccccc1
- percent reduction in TR-FRET probe signal: 37.1 ± 14%

SMILES: CS(=O)(=O)CCNCc1ccc(-c2ccc3ncnc(Nc4ccc(OCc5cccc(F)c5)c(Cl)c4)c3c2)o1 [Lapatinib]
- percent reduction in TR-FRET probe signal: 6.42 ± 9.8%

SMILES: COc1ccc(S(=O)(=O)N(CCO)c2ccccc2CN(C)C/C=C/c2ccc(Cl)cc2)cc1.O=P(O)(O)O [KN-93 Phosphate]
- percent reduction in TR-FRET probe signal: -9.18 ± 9.6%

SMILES: Cc1nc(N)sc1-c1ccnc(Nc2ccc(N3CCOCC3)cc2)n1
- percent reduction in TR-FRET probe signal: 10.3 ± 6.7%

SMILES: CN1CCN(S(=O)(=O)c2ccc(-c3cnc(N)c(C(=O)Nc4cccnc4)n3)cc2)CC1
- percent reduction in TR-FRET probe signal: -4.29 ± 6.5%

SMILES: CO[C@H]1C[C@@H]2CC[C@@H](C)[C@@](O)(O2)C(=O)C(=O)N2CCCC[C@H]2C(=O)O[C@H]([C@H](C)C[C@@H]2CC[C@H](n3cnnn3)[C@H](OC)C2)CC(=O)[C@H](C)/C=C(\C)[C@@H](O)[C@@H](OC)C(=O)[C@H](C)C[C@H](C)/C=C/C=C/C=C/1C [Zotarolimus(ABT-578)]
- percent reduction in TR-FRET probe signal: -16.6 ± 5%

SMILES: CCN(CC)CCCC(C)Nc1ccnc2cc(Cl)ccc12.O=P(O)(O)O.O=P(O)(O)O (stereo not given) [Chloroquine Phosphate]
- percent reduction in TR-FRET probe signal: -15.1 ± 5.7%

SMILES: O=C(O)CCC(=O)Nc1ccc(Br)cn1 [Bikinin]
- percent reduction in TR-FRET probe signal: -3.76 ± 0.8%

SMILES: C=CC(=O)Nc1cccc(Oc2nc(Nc3ccc(N4CCN(C)CC4)cc3OC)ncc2Cl)c1
- percent reduction in TR-FRET probe signal: 3 ± 23%

SMILES: COc1ccc(-c2nc(N3CCOCC3)c3sc(CN(C)c4ncc(C(=O)NO)cn4)cc3n2)cn1
- percent reduction in TR-FRET probe signal: -2.41 ± 5.7%

SMILES: NC(=O)c1ccc(-c2nc(-c3ccc4c(c3)OCCO4)c(-c3ccccn3)[nH]2)cc1
- percent reduction in TR-FRET probe signal: -1.5 ± 7.3%

SMILES: COc1cc(OC)c(/C=C/S(=O)(=O)Cc2ccc(OC)c(NCC(=O)[O-])c2)c(OC)c1.[Na+]
- percent reduction in TR-FRET probe signal: -3.78 ± 11%

SMILES: Nc1nc(Nc2ccc(S(N)(=O)=O)cc2)nn1C(=O)c1c(F)cccc1F
- percent reduction in TR-FRET probe signal: 27.8 ± 16%

SMILES: CCCNC(=O)Nc1ccc(Oc2ncnc3cc(OC)c(OC)cc23)cc1Cl
- percent reduction in TR-FRET probe signal: -3.67 ± 12%

SMILES: CC1(C)CNc2cc(NC(=O)c3cccnc3NCc3ccncc3)ccc21.O=P(O)(O)O.O=P(O)(O)O [Motesanib Diphosphate (AMG-706)]
- percent reduction in TR-FRET probe signal: 2.79 ± 7.6%

SMILES: O=C(Nc1cccnc1)c1cc(-c2ccnc(F)c2)ccc1OCc1ccccc1
- percent reduction in TR-FRET probe signal: -0.16 ± 3.2%

SMILES: Cl.Cl.c1cc(-c2cnn3cc(-c4ccc(OCCN5CCCCC5)cc4)cnc23)ccn1 [Dorsomorphin 2HCl]
- percent reduction in TR-FRET probe signal: -8.77 ± 4.9%

SMILES: CC(C)Nc1cc(-c2c[nH]c(C(=O)N[C@H](CO)c3cccc(Cl)c3)c2)c(Cl)cn1
- percent reduction in TR-FRET probe signal: 0.153 ± 2.1%

SMILES: O=C1NC(=O)/C(=C\c2ccc(-c3ccc(F)cc3)o2)S1
- percent reduction in TR-FRET probe signal: -0.187 ± 4.6%

SMILES: CC[C@@H]1C(=O)N(C)c2cnc(Nc3ccc(C(=O)N[C@H]4CC[C@H](N5CCN(CC6CC6)CC5)CC4)cc3OC)nc2N1C(C)C [Volasertib (BI 6727)]
- percent reduction in TR-FRET probe signal: 4.92 ± 1.3%

SMILES: Cc1ccc(C(=O)Nc2ccc(CN3CCN(C)CC3)c(C(F)(F)F)c2)cc1C#Cc1cnc2cccnn12
- percent reduction in TR-FRET probe signal: 0.933 ± 14%

SMILES: Cc1ccc(S(=O)(=O)/C=C/C#N)cc1
- percent reduction in TR-FRET probe signal: -7.27 ± 4.2%

SMILES: CC(=O)Nc1cccc(-n2c(=O)n(C3CC3)c(=O)c3c(Nc4ccc(I)cc4F)n(C)c(=O)c(C)c32)c1
- percent reduction in TR-FRET probe signal: 4.31 ± 12%

SMILES: Cn1cnc2c(F)c(Nc3ccc(Br)cc3F)c(C(=O)NOCCO)cc21
- percent reduction in TR-FRET probe signal: -1.44 ± 2.7%

SMILES: Cc1cnc(NC(=O)Nc2cc(Br)c(C)cc2OC[C@@H]2CNCCO2)cn1
- percent reduction in TR-FRET probe signal: 9.29 ± 6.3%

SMILES: Cc1ccc(NC(=O)c2cccc(N(C)C)c2)cc1NC(=O)c1ccc(O)cc1
- percent reduction in TR-FRET probe signal: -8.68 ± 4%

SMILES: Cc1ccc(NC(=O)c2ccc(CN3CCN(C)CC3)cc2)cc1Nc1nc(-c2cccnc2)cs1 [Masitinib (AB1010)]
- percent reduction in TR-FRET probe signal: -4.2 ± 7%
